Test results reported in the supplement of paper PMC3545927.
This is one part of the list. The true hit rate is not given.

Target: furin, P09958
Assay: furin cleavage Z-score vs untreated control; higher = more cleavage, active = 3.5 or more, inactive = 1 or less, 8 variable residues between constant flanks
Method in brief: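 Abundance of DNA freed from bead-bound 8-mer peptide–cDNA fusions by purified furin was measured as sequencing read counts after PCR adapter tagging. Cutting ran 7.5, 15 or 30 min in 0.01 ml of 50 mM HEPES pH 7.5 with CaCl2 and NaCl at 1:10 enzyme:substrate. The cleavage Z-score expresses these log counts against furin-free reactions after lowess adjustment and median absolute deviation scaling.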

Chain of furin, P09958 (P09958 whole entry): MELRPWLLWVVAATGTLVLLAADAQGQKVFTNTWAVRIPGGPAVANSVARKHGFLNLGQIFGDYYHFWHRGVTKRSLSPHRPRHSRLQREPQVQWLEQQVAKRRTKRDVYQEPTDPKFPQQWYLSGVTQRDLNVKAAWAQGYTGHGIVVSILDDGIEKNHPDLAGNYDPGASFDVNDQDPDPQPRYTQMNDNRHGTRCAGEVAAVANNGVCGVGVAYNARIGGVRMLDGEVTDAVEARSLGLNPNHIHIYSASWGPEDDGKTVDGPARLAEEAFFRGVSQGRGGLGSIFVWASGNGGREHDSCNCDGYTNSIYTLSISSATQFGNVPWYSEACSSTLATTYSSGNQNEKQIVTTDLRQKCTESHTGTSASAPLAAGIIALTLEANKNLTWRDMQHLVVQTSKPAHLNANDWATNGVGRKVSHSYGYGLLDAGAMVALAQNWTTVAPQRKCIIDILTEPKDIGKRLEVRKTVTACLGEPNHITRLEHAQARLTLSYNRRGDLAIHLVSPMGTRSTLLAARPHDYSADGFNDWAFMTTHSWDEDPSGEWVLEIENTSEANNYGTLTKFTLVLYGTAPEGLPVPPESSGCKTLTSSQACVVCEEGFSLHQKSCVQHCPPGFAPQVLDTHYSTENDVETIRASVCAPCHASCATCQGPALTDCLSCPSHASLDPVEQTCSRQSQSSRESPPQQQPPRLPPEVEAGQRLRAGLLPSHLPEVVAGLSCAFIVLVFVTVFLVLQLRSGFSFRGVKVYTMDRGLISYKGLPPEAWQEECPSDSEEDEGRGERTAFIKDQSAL

Sequence | furin cleavage Z-score (7.5 min) | furin cleavage Z-score (15 min) | furin cleavage Z-score (30 min)
CAKKTPMGFSAGNASASA [HC1476] | -0.403 (inactive) | 1.01 | -1.33 (inactive)
CAHEECSQHLAGNASASA [HC1675] | -0.578 (inactive) | 0.64 (inactive) | 1.48
CAVVCQSMSYAGNASASA [HC99] | 0.407 (inactive) | 0.993 (inactive) | 0.767 (inactive)
CAHVQRQRREAGNASASA [FS-441] | 12.3 (active) | 12.8 (active) | 9.16 (active)
CAPCQVPSPEAGNASASA [HC1217] | 0.307 (inactive) | -0.147 (inactive) | 0.789 (inactive)
CAPCCRQRREAGNASASA [FS-471] | 10.1 (active) | 8.7 (active) | 8.83 (active)
CAYSPGQRVEAGNASASA [HC1468] | -0.672 (inactive) | 1.68 | -1.81 (inactive)
CAGHYVQMVIAGNASASA [HC626] | -0.996 (inactive) | -0.792 (inactive) | 0.151 (inactive)
CAEVDTSTWVAGNASASA [HC2191] | -0.604 (inactive) | -1.24 (inactive) | 0.933 (inactive)
CAVAHLHAPTAGNASASA [HC773] | -0.671 (inactive) | -1.87 (inactive) | -0.0272 (inactive)
CAALSNSLLRAGNASASA [HC1383] | -1.04 (inactive) | 0.165 (inactive) | 0.485 (inactive)
CARHKRKQLPAGNASASA [FS-1823] | 1.11 | -0.015 (inactive) | 2.17
CARNKRKVFSAGNASASA [FS-2159] | 0.528 (inactive) | 1.39 | 3.14
CARHKRETLKAGNASASA [FS-2678] | 8.31 (active) | 10.5 (active) | 9.25 (active)
CARHKRKVFEAGNASASA [FS-1954] | 0.591 (inactive) | 1.75 | 4.34 (active)
CARHKRSLLRAGNASASA [FS-2336] | 3.75 (active) | 5.3 (active) | 6.44 (active)
CARHKRMCQGAGNASASA [FS-2335] | 1.23 | 0.787 (inactive) | 3.08
CARHKRRSKFAGNASASA [FS-2938] | 1.38 | 2.52 | 5.2 (active)
CAPLPPPKSPAGNASASA [HC1318] | -0.389 (inactive) | 0.488 (inactive) | -0.355 (inactive)
CAFGYGAKDVAGNASASA [HC1421] | 0.651 (inactive) | 1.8 | 1.24
CAAYQVRNSTAGNASASA [HC256] | -0.996 (inactive) | -1.12 (inactive) | -0.888 (inactive)
CAEDLVNLLPAGNASASA [HC1099] | 0.711 (inactive) | 1.96 | 0.196 (inactive)

Sequence | furin cleavage Z-score (7.5 min) | furin cleavage Z-score (15 min) | furin cleavage Z-score (30 min)
CAEAVVCCSMAGNASASA [HC2123] | -0.484 (inactive) | 0.759 (inactive) | 0.473 (inactive)
CARHQRTENIAGNASASA [FS-2942] | -1.07 (inactive) | -2.42 (inactive) | -0.236 (inactive)
CARHKRVGTLAGNASASA [FS-2143] | 0.0898 (inactive) | 0.0513 (inactive) | 2.38
CARHYRWALGAGNASASA [FS-1719] | -0.124 (inactive) | 3.28 | 3.44
CARHGRDLYRAGNASASA [FS-2675] | 1.82 | 4.66 (active) | 6.11 (active)
CARHKRIPPEAGNASASA [FS-3254] | 0.983 (inactive) | 0.356 (inactive) | 0.464 (inactive)
CARHKRVHSGAGNASASA [FS-1895] | -1.2 (inactive) | -0.376 (inactive) | -0.241 (inactive)
CARHYRNVFHAGNASASA [FS-2557] | 1.27 | 2.18 | 5.01 (active)
CARHKRTIPMAGNASASA [FS-2023] | 6.33 (active) | 8.53 (active) | 8.43 (active)
CARHKRWHFIAGNASASA [FS-1824] | 2.19 | 2.25 | 4.89 (active)
CARHYRSNSPAGNASASA [FS-2027] | 1.06 | -1.02 (inactive) | -0.217 (inactive)
CAMEECEQHLAGNASASA [HC33] | -0.264 (inactive) | 1.94 | 0.732 (inactive)
CAEDVTSTWVAGNASASA [HC2171] | 0.61 (inactive) | -0.472 (inactive) | 0.123 (inactive)
CAEHEVPCHRAGNASASA [HC2455] | 0.493 (inactive) | 1.57 | 2.02
CARRKKSGRGAGNASASA [FS-2777] | 0.0968 (inactive) | 0.171 (inactive) | 1.92
CARRKKSLSEAGNASASA [FS-3050] | 4.99 (active) | 7.01 (active) | 7.62 (active)
CAVAIKSLTEAGNASASA [HC1496] | 0.199 (inactive) | 0.138 (inactive) | 0.903 (inactive)
CARRKKALEIAGNASASA [FS-2593] | 0.898 (inactive) | 1.66 | 1.58
CARRKKSAPAAGNASASA [FS-2514] | 4.51 (active) | 6.24 (active) | 5.54 (active)
CARRARVTDAAGNASASA [FS-2513] | 0.594 (inactive) | 0.414 (inactive) | 0.64 (inactive)
CARRARGADAAGNASASA [FS-2512] | 2.72 | 3.57 (active) | 4.42 (active)
CARRARSAPAAGNASASA [FS-2368] | 10.3 (active) | 10.4 (active) | 8.53 (active)
